Measured values as given in PubChem BioAssay (NCI).
Values joined by “and” are separate entries in the source; they are usually repeats but may differ in a detail not shown here. Identical values can stand only once. The panel holds about 83,000 compounds, 20% with a hit somewhere; the sample as a whole holds those more often.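 The test compound was applied at a single concentration to cells in 96-well plates for 48 hours, and percent growth was recorded.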

Tests used:
Test in all cases: NCI-60 one-dose screen, 48 h (100 = growth as untreated, 0 = no growth, -100 = all killed); active = growth percent below 10; inactive = the rest
SK-MEL-2 melanoma = settings: 10 µM unless noted
EKVX NSCLC = settings: 10 µM
SN12C renal = settings: 10 µM unless noted
UO-31 renal = settings: 10 µM unless noted
TK-10 renal = settings: 10 µM unless noted
ACHN renal = settings: 10 µM unless noted
CAKI-1 renal = settings: 10 µM unless noted
A498 renal = settings: 10 µM unless noted
CCRF-CEM leukemia = settings: 10 µM
MOLT-4 leukemia = settings: 10 µM unless noted
SR leukemia = settings: 10 µM unless noted
OVCAR-8 ovarian = settings: 10 µM unless noted
OVCAR-5 ovarian = settings: 10 µM unless noted
IGROV1 ovarian = settings: 10 µM unless noted
OVCAR-3 ovarian = settings: 10 µM unless noted
NCI/ADR-RES ovarian = settings: 10 µM unless noted
RPMI-8226 leukemia = settings: 10 µM unless noted
SK-OV-3 ovarian = settings: 10 µM unless noted
OVCAR-4 ovarian = settings: 10 µM unless noted
HS 578T breast = settings: 10 µM unless noted

Measured: growth

NN1CCOC(c2ccccc2)C1 (centres undefined)
inactive: SK-MEL-2 melanoma 110% | EKVX NSCLC 115% | SN12C renal 102% | UO-31 renal 71.4% | TK-10 renal 122% | ACHN renal 99.1% | CAKI-1 renal 109% | A498 renal 107% | CCRF-CEM leukemia 99.3% | MOLT-4 leukemia 76.1% | SR leukemia 29.8% | OVCAR-8 ovarian 103% | OVCAR-5 ovarian 97.1% | IGROV1 ovarian 122% | OVCAR-3 ovarian 106% | NCI/ADR-RES ovarian 105%

O=C1OC(c2ccccc2)=N/C1=C\c1ccccc1
inactive: SK-MEL-2 melanoma 116% | SN12C renal 102% | UO-31 renal 95.2% | TK-10 renal 117% | ACHN renal 104% | CAKI-1 renal 110% | CCRF-CEM leukemia 100% | MOLT-4 leukemia 105% | SR leukemia 108% | RPMI-8226 leukemia 102% | OVCAR-8 ovarian 100% | OVCAR-5 ovarian 105% | IGROV1 ovarian 99.1% | OVCAR-3 ovarian 111% | NCI/ADR-RES ovarian 99.7%

CCc1cc(C)cc(O)c1
inactive: EKVX NSCLC 101% | SN12C renal 105% | UO-31 renal 77.3% | TK-10 renal 98.6% | ACHN renal 117% | CAKI-1 renal 108% | A498 renal 102% | CCRF-CEM leukemia 98.4% | MOLT-4 leukemia 98.1% | SR leukemia 102% | OVCAR-8 ovarian 105% | OVCAR-5 ovarian 106% | SK-OV-3 ovarian 102% | IGROV1 ovarian 92% | OVCAR-3 ovarian 126% | NCI/ADR-RES ovarian 111%

O=C(O)CCCl
inactive: SK-MEL-2 melanoma 123% | SN12C renal 107% | UO-31 renal 97% | TK-10 renal 107% | ACHN renal 101% | CAKI-1 renal 102% | A498 renal 99.1% | CCRF-CEM leukemia 93% | MOLT-4 leukemia 109% | SR leukemia 83.7% | RPMI-8226 leukemia 101% | OVCAR-8 ovarian 104% | OVCAR-5 ovarian 99.1% | IGROV1 ovarian 107% | OVCAR-3 ovarian 115% | NCI/ADR-RES ovarian 108%

ClCCOCCOc1ccc(C2CCCCC2)cc1
inactive: SK-MEL-2 melanoma 102% | SN12C renal 96.3% | UO-31 renal 99.5% | TK-10 renal 108% | ACHN renal 108% | CAKI-1 renal 97.3% | A498 renal 73.1% | CCRF-CEM leukemia 107% | MOLT-4 leukemia 120% | SR leukemia 98.5% | OVCAR-8 ovarian 97.1% | OVCAR-5 ovarian 95.4% | OVCAR-4 ovarian 97.7% | SK-OV-3 ovarian 102% | IGROV1 ovarian 117% | OVCAR-3 ovarian 103% | HS 578T breast 101% | NCI/ADR-RES ovarian 115%

O=c1[nH]cnc2c1ncn2C1OC(CO)C(O)C1O (centres undefined)
inactive: SK-MEL-2 melanoma 110% | EKVX NSCLC 123% and 107% and 93.1% | SN12C renal 99.8% and 121% and 96.1% | UO-31 renal 113% and 102% and 55.3% | TK-10 renal 113% and 114% and 106% | ACHN renal 116% and 109% and 105% | CAKI-1 renal 113% and 95.3% and 63.4% | A498 renal 116% and 129% and 113% | CCRF-CEM leukemia 99.5% and 90.3% and 69.9% | MOLT-4 leukemia 93% and 76% and 105% | SR leukemia 106% and 83.5% and 88.4% | OVCAR-8 ovarian 106% and 100% and 103% | OVCAR-5 ovarian 116% and 114% and 96.5% | IGROV1 ovarian 118% and 133% and 64.6% | OVCAR-3 ovarian 113% and 111% and 107% | NCI/ADR-RES ovarian 99.5% and 105% and 102%

COc1ccc(N/C=C/C2=[N+](C)c3ccccc3C2(C)C)c(OC)c1
inactive: SK-MEL-2 melanoma 114% | SN12C renal 96.6% | UO-31 renal 78.8% | TK-10 renal 106% | ACHN renal 104% | CAKI-1 renal 81.9% | CCRF-CEM leukemia 90.7% | MOLT-4 leukemia 104% | SR leukemia 101% | OVCAR-8 ovarian 93.6% | OVCAR-5 ovarian 106% | OVCAR-4 ovarian 91.7% | SK-OV-3 ovarian 90.7% | IGROV1 ovarian 106% | OVCAR-3 ovarian 93.6% | HS 578T breast 99.9% | NCI/ADR-RES ovarian 92.8%
